Assay [1] addresses Glucocorticoid receptor (Homo sapiens) (UniProt P04150). Put plainly: ATG_GR_TRANS: Attagene TRANS-FACTORIAL HepG2 Assay for human Glucocorticoid Receptor (GR) (AID 2282978; active = hit-call score of the fitted dose curve at least 0.9, where 1 is the maximum;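 note: activators score as hits since higher reporter transcript over DMSO is fitted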). Particulars: HepG2 Attagene TRANS GR reporter, mRNA transcription. The method in brief: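 HepG2 cells transiently transfected with GAL4-UAS reporter units and exogenous GR-Gal4 chimera, dosed 24 h. Reporter mRNA by RT-PCR, FAM labeling, HpaI digest and capillary electrophoresis; gain-of-signal fit versus DMSO.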

Assay [2] concerns the target Bile acid receptor (Homo sapiens) (UniProt Q96RI1). Description: ATG_FXR_TRANS: Attagene TRANS-FACTORIAL HepG2 Assay for Farnesoid X Receptor (FXR) (AID 2282979; active = hit-call score of the fitted dose curve at least 0.9, where 1 is the maximum;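 note: hits raise reporter mRNA above DMSO so AC50 marks FXR activation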). The conditions noted are these: HepG2 Attagene TRANS FXR-GAL4 reporter transcription. The procedure, abridged: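 HepG2 cells transiently transfected with reporter constructs in which a chimeric FXR-GAL4 protein drives a GAL4-UAS reporter; 24 h compound exposure. Reporter mRNA measured by RT-PCR, FAM labelling, HpaI digestion and capillary electrophoresis; gain-of-signal versus DMSO.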

Assay [3] deals with Oxysterols receptor LXR-beta (Homo sapiens) (UniProt P55055). Put plainly: ATG_LXRb_TRANS: Attagene TRANS-FACTORIAL HepG2 Assay for human Liver X Receptor beta (LXRb) (AID 2282981; active = hit-call score of the fitted dose curve at least 0.9, where 1 is the maximum). The conditions noted are these: HepG2 Attagene TRANS GAL4-LXRb reporter, mRNA. The procedure, abridged:
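HepG2 cells transiently transfected with multiple reporter transcription units carrying chimeric NR-Gal4 proteins acting on GAL4-UAS reporters; compound exposure 24 h. Reporter mRNA quantified by RT-PCR, 6-FAM labelling, HpaI digestion and capillary electrophoresis; gain of signal versus DMSO.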

Assay [4] in a line: ATG_M_32_TRANS: Attagene TRANS-FACTORIAL HepG2 Assay for M32 Transcription Factor (Internal Marker) (AID 2282984; active = hit-call score of the fitted dose curve at least 0.9, where 1 is the maximum). The conditions noted are these: HepG2 Attagene TRANS M32 internal marker reporter. The procedure, abridged:
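HepG2 cells transiently transfected with multiple GAL4-UAS reporter transcription units, dosed for 24 hours; reporter mRNA quantified by RT-PCR, 6-FAM primer extension, HpaI digestion and capillary electrophoresis. Gain-of-signal fitted versus DMSO baseline; internal background-control marker.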

The target of assay [5] is Nuclear receptor subfamily 4 group A member 2 (Homo sapiens) (UniProt P43354). Put plainly: ATG_NURR1_TRANS: Attagene TRANS-FACTORIAL HepG2 Assay for human Nuclear Receptor Related Protein 1 (NURR1) (AID 2282985; active = hit-call score of the fitted dose curve at least 0.9, where 1 is the maximum). Particulars: HepG2 Attagene TRANS reporter, mRNA readout. The method in brief: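 HepG2 cells transiently transfected with GAL4-UAS reporter units and chimeric NR-Gal4 constructs; chemical exposure 24 h. Reporter mRNA quantified by RT-PCR, fluorescent labelling and capillary electrophoresis; gain of signal fitted relative to DMSO baseline.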

For assay [6], the target named is Transcriptional activator Myb (Homo sapiens) (UniProt P10242). Description: ATG_Myb_CIS: Attagene CIS-FACTORIAL HepG2 Assay for human Myeloblastosis (Myb) Proto-Oncogene Transcription Factor (AID 2282986). The conditions noted are these: HepG2 Attagene CIS-FACTORIAL Myb reporter transcription; actives raise or lower the signal. The procedure, abridged: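 Transiently transfected HepG2 cells carrying a multiplexed cis-promoter reporter set report endogenous Myb activity after 24 h compound exposure. Reporter mRNA is read by RT-PCR with capillary electrophoresis of fluorescent products, fitted bidirectionally against DMSO.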

Assay [7] is described as follows: ATG_NFI_CIS: Attagene CIS-FACTORIAL HepG2 Assay for human Nuclear Factor I (NFI) (AID 2282989). The conditions noted are these: HepG2 cis-regulatory reporter, NFI response element transcription; actives raise or lower the signal. The method in brief: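 Reporter transcripts were measured by RT-PCR with fluorescent primer extension and capillary electrophoresis 24 h post-treatment. HepG2 cells carried transiently transfected cis-regulated reporter constructs reporting endogenous factor activity; gain or loss fitted against DMSO baseline.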

Assay [8] addresses Myc proto-oncogene protein (Homo sapiens) (UniProt P01106). Put plainly: ATG_Myc_CIS: Attagene CIS-FACTORIAL HepG2 Assay for human Myelocytomatosis (Myc) Proto-Oncogene Transcription Factor (AID 2282990). Particulars: HepG2, Attagene cis-reporter transcription factor activity; actives raise or lower the signal. The procedure, abridged:
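DMSO-normalised, bidirectionally fitted reporter mRNA signal. HepG2 cells transfected with cis reporter constructs, treated 24 h; transcripts detected by RT-PCR, 6-FAM primer extension and CE.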

A short description of assay [9]: ATG_NRF2_ARE_CIS: Attagene CIS-FACTORIAL HepG2 Assay for human Nuclear Factor Erythroid 2 Related Factor 2 (NFR2) response to Antioxidant Response Elements (ARE) (AID 2282992).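 For AC50: reporter mRNA level measured by RT-PCR and capillary electrophoresis fluorescence.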 The conditions noted are these: HepG2 Attagene ARE/NRF2 reporter, transcription factor activity; actives raise or lower the signal. The procedure, abridged: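 Transient MRTU transfection of HepG2; 24 h compound exposure; TriZol RNA, RT with oligo(dT), PCR, 6-FAM primer extension, HpaI cut, CE. Bidirectional fit vs DMSO.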

Assay [10] in a line: ATG_Oct_MLP_CIS: Attagene CIS-FACTORIAL HepG2 Assay for human Octamer-Binding Transcription Factor (Oct) (AID 2282993). The conditions noted are these: HepG2 Attagene cis-factorial Oct reporter, mRNA; actives raise or lower the signal. The procedure, abridged: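 Readout is reporter transcript level from RT-PCR with fluorescent primer extension and capillary electrophoresis, fitted in both directions against DMSO. Transfected HepG2 reporter units report endogenous factor activity after 24 h dosing.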

Assay [11] in a line: BSK_3C_TissueFactor: BioMAP Diversity Plus: 3C Assay for Tissue Factor Biomarker Activity (AID 2282997). The conditions noted are these: BioMAP 3C HUVEC, tissue factor biomarker readout; actives raise or lower the signal. The method in brief: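 Primary human umbilical vein endothelial cells in the 3C system were exposed to test chemical for 24 h, then Tissue Factor measured by ELISA. Activity was fitted bidirectionally against DMSO as negative control and baseline.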

The nature of assay [12]: BSK_3C_uPAR: BioMAP Diversity Plus: 3C Assay for Urokinase-type plasminogen activator receptor (uPAR) Biomarker Activity (AID 2282998). The conditions noted are these: BioMAP 3C HUVEC, uPAR biomarker ELISA; actives raise or lower the signal. The method in brief:
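Cell-surface uPAR on HUVEC (3C system) read by ELISA at 24 h post-treatment, with DMSO as baseline and fitting in both directions. Parallel cultures stained with SRB to flag overt cytotoxicity.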

The target of assay [13] is Oxysterols receptor LXR-alpha (Homo sapiens) (UniProt Q13133). Put plainly: ATG_LXRa_TRANS: Attagene TRANS-FACTORIAL HepG2 Assay for human Liver X Receptor alpha (LXRa) (AID 2282980; active = hit-call score of the fitted dose curve at least 0.9, where 1 is the maximum). Particulars: HepG2 Attagene TRANS reporter, LXRa transactivation. The method in brief: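 HepG2 cells were transiently transfected with multiplexed reporter units driven by chimeric LXRa–GAL4 fusion proteins, then dosed for 24 h. Reporter mRNA was quantified by RT-PCR, fluorescent labelling and capillary electrophoresis; gain of signal fitted against DMSO baseline.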

Assay [14] deals with Nuclear respiratory factor 1 (Homo sapiens) (UniProt Q16656). Put plainly: ATG_NRF1_CIS: Attagene CIS-FACTORIAL HepG2 Assay for human Nuclear Respiratory Factor 1 (NRF1) Orphan Gene (AID 2282987). The conditions noted are these: HepG2 NRF1 cis-element reporter, Attagene multiplex; actives raise or lower the signal. The method in brief: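 HepG2 cells transiently transfected with multiple cis-regulated reporter units, exposed 24 h. Reporter mRNAs measured by RT-PCR, fluorescent labelling, HpaI digestion and capillary electrophoresis; bidirectional fitting against DMSO.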

Assay [15] addresses Estrogen-related receptor gamma (Homo sapiens) (UniProt P62508). Description: ATG_ERRg_TRANS: Attagene TRANS-FACTORIAL HepG2 Assay for human Estrogen-Related Receptor gamma (ERRg) (AID 2282977; active = hit-call score of the fitted dose curve at least 0.9, where 1 is the maximum;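 note: hits increase reporter signal over DMSO so potencies reflect activators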). The conditions noted are these: HepG2 Attagene TRANS reporter, ERRg transactivation. The method in brief:
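Transient HepG2 transfectants, 24 h compound exposure, GAL4-UAS reporter mRNA by RT-PCR/6-FAM labelling/capillary electrophoresis; positive direction vs DMSO.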

In assay [16] the target is Hepatocyte nuclear factor 4-alpha (Homo sapiens) (UniProt P41235). Put plainly: ATG_HNF4a_TRANS: Attagene TRANS-FACTORIAL HepG2 Assay for human Hepatocyte Nuclear Factor 4 alpha (HNF4a) (AID 2282982; active = hit-call score of the fitted dose curve at least 0.9, where 1 is the maximum). The conditions noted are these: HepG2 HNF4a transactivation reporter, mRNA readout. The method in brief:
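HepG2 cells transiently transfected with multiplexed GAL4-UAS reporter units responsive to chimeric NR-GAL4 proteins; compound exposure 24 h. Reporter mRNA quantified by RT-PCR, 6-FAM labelling, HpaI digestion and capillary electrophoresis; gain of signal versus DMSO baseline.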

The nature of assay [17]: ATG_NF_kB_CIS: Attagene CIS-FACTORIAL HepG2 Assay for human Nuclear Factor Kappa B (NF-kB) (AID 2282991). The conditions noted are these: HepG2 Attagene cis-factorial NF-kB reporter mRNA; actives raise or lower the signal. The method in brief:
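HepG2 cells transfected with cis-promoter-driven reporter units, so endogenous transcription factor activity is measured. Reporter mRNA quantified 24 h after dosing by RT-PCR and capillary electrophoresis, with bidirectional fitting against DMSO.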

Assay [18] is described as follows: ATG_M_06_TRANS: Attagene TRANS-FACTORIAL HepG2 Assay for M06 Transcription Factor (Internal Marker) (AID 2282983; active = hit-call score of the fitted dose curve at least 0.9, where 1 is the maximum). The conditions noted are these: HepG2 Attagene TRANS M06 internal marker reporter. The procedure, abridged: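 HepG2 cells transiently transfected with multiplexed GAL4-UAS reporter transcription units; after 24 h compound exposure, reporter mRNA measured by RT-PCR, FAM-labelled primer extension, HpaI digestion and capillary electrophoresis. Gain-of-signal fitted versus DMSO baseline; background control readout.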

The target of assay [19] is Cellular tumor antigen p53 (Homo sapiens) (UniProt P04637). Description: ATG_p53_CIS: Attagene CIS-FACTORIAL HepG2 Assay for human p53 Transcription Factor (AID 2282994). Particulars: HepG2 p53 cis-element reporter, Attagene mRNA; actives raise or lower the signal. The method in brief:
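HepG2, transient MRTU transfection (cis promoter elements, endogenous TFs); 24 h dosing; RNA isolation, RT-PCR, 6-FAM primer extension, HpaI digest, CE fluorescence; bidirectional fit vs DMSO.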

Data on eight compounds can be found in PubChem BioAssay (EPA / NIEHS).

Each structure is given as a SMILES string. Inconclusive results are not listed. Activity calls are given as the source filed them. Rule for the calls, unless noted: active = hit-call score of the fitted dose curve at least 0.9, where 1 is the maximum; inactive = score below 0.9.

Chain of Myc proto-oncogene protein (Homo sapiens) (P01106 whole entry, looked up): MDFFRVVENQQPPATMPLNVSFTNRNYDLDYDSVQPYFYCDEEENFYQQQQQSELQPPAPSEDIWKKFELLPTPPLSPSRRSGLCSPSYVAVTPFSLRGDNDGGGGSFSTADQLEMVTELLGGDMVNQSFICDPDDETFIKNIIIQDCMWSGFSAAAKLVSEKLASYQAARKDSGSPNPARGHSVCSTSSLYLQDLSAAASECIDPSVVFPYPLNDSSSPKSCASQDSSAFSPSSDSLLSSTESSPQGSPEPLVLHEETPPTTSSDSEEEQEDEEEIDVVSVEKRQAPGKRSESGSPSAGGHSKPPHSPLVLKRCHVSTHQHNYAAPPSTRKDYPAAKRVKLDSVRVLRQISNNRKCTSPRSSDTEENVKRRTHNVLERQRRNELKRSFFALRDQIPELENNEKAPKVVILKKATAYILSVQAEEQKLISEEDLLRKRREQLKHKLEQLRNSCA
Chain of Glucocorticoid receptor (Homo sapiens) (P04150 whole entry, looked up, the tested form may be a part): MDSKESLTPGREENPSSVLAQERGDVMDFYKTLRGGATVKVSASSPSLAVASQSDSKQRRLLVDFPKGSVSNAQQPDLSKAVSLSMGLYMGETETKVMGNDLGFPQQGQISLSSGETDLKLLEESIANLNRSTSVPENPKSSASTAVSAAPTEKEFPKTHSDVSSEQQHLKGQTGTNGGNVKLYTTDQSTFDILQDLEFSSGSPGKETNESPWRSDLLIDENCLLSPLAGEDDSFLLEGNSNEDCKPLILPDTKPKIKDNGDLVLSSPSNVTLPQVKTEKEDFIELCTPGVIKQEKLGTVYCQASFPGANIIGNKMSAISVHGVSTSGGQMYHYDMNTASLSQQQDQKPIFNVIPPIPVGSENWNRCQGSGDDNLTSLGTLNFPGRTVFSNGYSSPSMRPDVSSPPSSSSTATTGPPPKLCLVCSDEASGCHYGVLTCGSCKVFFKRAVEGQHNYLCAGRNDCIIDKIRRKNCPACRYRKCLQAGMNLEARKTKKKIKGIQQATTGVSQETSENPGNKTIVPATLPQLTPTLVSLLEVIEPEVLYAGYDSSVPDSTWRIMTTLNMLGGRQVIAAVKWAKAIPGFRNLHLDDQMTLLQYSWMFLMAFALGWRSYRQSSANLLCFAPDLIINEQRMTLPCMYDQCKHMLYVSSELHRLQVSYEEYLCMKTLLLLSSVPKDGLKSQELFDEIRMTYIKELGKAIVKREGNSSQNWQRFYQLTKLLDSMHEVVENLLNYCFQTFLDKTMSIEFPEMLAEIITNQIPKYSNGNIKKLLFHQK
Chain of Nuclear respiratory factor 1 (Homo sapiens) (Q16656 whole entry, looked up): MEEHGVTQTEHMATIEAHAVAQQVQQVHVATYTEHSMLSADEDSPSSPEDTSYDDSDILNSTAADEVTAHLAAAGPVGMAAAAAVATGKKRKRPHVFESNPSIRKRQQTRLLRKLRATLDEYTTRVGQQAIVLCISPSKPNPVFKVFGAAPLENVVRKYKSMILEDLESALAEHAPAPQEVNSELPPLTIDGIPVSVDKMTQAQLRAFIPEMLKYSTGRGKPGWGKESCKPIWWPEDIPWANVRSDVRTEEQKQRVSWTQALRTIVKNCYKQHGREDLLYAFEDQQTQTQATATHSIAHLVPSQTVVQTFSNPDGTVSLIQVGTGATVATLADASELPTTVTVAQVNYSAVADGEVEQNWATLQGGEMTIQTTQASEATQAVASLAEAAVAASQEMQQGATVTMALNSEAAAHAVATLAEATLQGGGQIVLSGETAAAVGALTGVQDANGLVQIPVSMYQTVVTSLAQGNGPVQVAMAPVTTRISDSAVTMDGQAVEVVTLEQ
Chain of Oxysterols receptor LXR-alpha (Homo sapiens) (Q13133 whole entry, looked up, the tested form may be a part): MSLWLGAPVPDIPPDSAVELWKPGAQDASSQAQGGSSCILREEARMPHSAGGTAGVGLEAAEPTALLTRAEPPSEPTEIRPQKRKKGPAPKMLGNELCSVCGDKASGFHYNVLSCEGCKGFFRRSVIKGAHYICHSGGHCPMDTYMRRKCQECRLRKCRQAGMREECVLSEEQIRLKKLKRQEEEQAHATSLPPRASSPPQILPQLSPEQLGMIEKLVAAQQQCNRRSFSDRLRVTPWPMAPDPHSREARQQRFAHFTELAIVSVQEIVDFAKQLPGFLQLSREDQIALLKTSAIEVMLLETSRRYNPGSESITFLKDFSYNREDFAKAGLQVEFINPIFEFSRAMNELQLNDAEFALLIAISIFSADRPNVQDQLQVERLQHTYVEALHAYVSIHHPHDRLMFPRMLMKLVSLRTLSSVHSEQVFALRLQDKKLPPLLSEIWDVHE
Chain of Nuclear receptor subfamily 4 group A member 2 (Homo sapiens) (P43354 whole entry, looked up, the tested form may be a part): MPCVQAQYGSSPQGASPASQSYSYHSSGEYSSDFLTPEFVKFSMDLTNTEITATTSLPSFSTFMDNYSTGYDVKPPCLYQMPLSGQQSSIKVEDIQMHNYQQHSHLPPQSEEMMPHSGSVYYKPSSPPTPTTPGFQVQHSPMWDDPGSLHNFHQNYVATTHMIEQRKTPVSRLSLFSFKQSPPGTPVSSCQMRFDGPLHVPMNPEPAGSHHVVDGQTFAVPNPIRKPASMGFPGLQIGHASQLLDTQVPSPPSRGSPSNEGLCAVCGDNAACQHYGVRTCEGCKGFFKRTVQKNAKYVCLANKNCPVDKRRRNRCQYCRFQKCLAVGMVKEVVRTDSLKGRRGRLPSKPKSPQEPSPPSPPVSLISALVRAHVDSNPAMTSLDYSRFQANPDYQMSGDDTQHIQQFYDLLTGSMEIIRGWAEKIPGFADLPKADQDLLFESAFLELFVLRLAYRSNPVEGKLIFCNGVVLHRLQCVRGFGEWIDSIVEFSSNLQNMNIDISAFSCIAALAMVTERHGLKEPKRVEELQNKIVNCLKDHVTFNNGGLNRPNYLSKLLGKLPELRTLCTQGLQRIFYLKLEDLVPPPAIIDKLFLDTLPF
Chain of Oxysterols receptor LXR-beta (Homo sapiens) (P55055 whole entry, looked up, the tested form may be a part): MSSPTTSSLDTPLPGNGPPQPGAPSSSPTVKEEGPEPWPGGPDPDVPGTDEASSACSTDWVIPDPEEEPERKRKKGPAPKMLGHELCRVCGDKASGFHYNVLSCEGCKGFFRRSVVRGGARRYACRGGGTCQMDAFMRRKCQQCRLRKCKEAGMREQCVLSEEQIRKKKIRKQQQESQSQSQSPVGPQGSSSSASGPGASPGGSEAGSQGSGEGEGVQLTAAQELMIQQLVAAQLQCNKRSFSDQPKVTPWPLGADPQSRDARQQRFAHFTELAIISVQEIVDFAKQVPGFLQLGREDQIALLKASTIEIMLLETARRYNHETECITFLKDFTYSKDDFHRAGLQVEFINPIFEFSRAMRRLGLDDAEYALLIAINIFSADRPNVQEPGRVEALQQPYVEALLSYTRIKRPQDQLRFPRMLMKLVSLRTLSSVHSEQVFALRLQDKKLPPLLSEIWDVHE
Chain of Hepatocyte nuclear factor 4-alpha (Homo sapiens) (P41235 whole entry, looked up, the tested form may be a part): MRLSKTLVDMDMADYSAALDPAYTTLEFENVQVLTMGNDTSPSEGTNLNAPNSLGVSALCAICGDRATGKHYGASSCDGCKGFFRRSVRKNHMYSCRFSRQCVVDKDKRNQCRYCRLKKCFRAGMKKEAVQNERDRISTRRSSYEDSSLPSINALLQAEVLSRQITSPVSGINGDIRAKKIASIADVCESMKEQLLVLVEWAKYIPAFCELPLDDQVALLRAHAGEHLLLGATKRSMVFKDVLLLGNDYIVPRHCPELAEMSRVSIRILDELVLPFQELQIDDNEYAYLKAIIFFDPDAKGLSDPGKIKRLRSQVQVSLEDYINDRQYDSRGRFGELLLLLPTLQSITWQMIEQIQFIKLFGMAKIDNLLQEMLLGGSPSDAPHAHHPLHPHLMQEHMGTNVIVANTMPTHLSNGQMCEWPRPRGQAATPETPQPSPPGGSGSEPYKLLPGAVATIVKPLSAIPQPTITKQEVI
Chain of Estrogen-related receptor gamma (Homo sapiens) (P62508 whole entry, looked up, the tested form may be a part): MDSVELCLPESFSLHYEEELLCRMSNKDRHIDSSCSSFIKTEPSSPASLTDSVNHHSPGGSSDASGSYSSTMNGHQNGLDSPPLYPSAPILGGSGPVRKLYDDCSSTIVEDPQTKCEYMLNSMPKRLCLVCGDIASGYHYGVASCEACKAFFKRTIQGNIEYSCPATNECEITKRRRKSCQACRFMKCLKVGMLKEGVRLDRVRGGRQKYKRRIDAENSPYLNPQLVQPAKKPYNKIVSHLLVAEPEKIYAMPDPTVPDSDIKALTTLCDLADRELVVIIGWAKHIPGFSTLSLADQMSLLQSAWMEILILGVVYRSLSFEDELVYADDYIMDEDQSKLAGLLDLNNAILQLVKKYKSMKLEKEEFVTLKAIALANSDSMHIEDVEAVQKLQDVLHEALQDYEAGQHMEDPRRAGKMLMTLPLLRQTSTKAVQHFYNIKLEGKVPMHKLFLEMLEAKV
Chain of Transcriptional activator Myb (Homo sapiens) (P10242 whole entry, looked up): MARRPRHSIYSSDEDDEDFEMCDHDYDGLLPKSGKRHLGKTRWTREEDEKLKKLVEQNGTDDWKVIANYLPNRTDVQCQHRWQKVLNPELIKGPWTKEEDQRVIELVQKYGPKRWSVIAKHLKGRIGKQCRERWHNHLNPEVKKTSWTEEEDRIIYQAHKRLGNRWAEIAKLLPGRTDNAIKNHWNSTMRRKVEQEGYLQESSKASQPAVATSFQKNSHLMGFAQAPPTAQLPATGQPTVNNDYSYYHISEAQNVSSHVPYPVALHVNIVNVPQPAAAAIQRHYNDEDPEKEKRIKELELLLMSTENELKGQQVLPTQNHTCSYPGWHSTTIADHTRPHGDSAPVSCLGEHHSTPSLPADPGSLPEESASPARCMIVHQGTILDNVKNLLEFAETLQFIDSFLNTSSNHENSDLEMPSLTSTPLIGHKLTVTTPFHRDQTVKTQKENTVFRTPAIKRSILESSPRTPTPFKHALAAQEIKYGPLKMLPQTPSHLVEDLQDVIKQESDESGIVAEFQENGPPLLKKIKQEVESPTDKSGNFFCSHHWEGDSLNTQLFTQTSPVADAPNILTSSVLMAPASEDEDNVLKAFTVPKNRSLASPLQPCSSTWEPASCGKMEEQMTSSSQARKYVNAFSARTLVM

As to `CCCCSP(=O)(SCCCC)SCCCC`, the call in assay [1], in [2], in assay [3], in assay [4], in assay [5] and in [7] was inactive. In addition, the outcome in [11] was inactive. In addition, the AC50 in assay [6] was 83.3 µM (active); in assay [8], 83.2 µM (active); in assay [9], 18.3 µM (active); in assay [10] it was 11.8 µM (active); in [12], 28.7 µM (active).
Take `CCCSP(=O)(OCC)SCCC`: the compound was classed as inactive in assay [1], in assay [2], in assay [13], in assay [3], in assay [5] and in [6]. Moreover, the result in assay [14], in assay [7], in [8], in assay [10], in assay [11] and in assay [12] was inactive. Also, in assay [9], the AC50 was 40.9 µM (active).
Take `COP(=O)(OC)C(O)C(Cl)(Cl)Cl` (stereo not given): the call in assay [15], in [1], in assay [2], in assay [13], in assay [16] and in [4] was inactive. For the same compound, the compound was called inactive in assay [6], in assay [14], in assay [7], in assay [8], in assay [17] and in [11]. For the same compound, the result in assay [12] was inactive. Further, the values for the AC50 in assay [3], in assay [9] and in assay [10] were 92.4 µM (active), 29.9 µM (active) and 50 µM (active), respectively.
In the case of `COc1cc(OC)nc(Sc2cccc(Cl)c2C(=O)O)n1`, the call in assay [15], in [1], in assay [13], in assay [3], in [18] and in assay [4] was inactive. For the same compound, the compound was classed as inactive in assay [5], in [6], in assay [14], in assay [7], in assay [8] and in assay [17]. In addition, the compound was called inactive in assay [9], in assay [10], in assay [11] and in assay [12].
For `Nc1c(Cl)cc([N+](=O)[O-])cc1Cl`, the compound was called inactive in assay [15], in [2], in assay [13], in assay [3], in [16] and in assay [18]. Moreover, the outcome in assay [4], in [6], in assay [14], in assay [8], in [11] and in assay [12] was inactive. The AC50 in assay [7] was 50 µM (active); in assay [17], 59.5 µM (active); in [9] it was 41.1 µM (active); in assay [10] it was 50 µM (active).
In the case of `CCOP(=S)(OCC)Oc1ccc2c(C)c(Cl)c(=O)oc2c1`, the compound was called inactive in assay [15], in assay [1], in assay [13], in assay [3], in assay [18] and in assay [4]. Also, the outcome in assay [5], in [6], in assay [7], in [8], in assay [10] and in assay [19] was inactive. For the same compound, the result in [11] and in assay [12] was inactive. Besides, the AC50 in assay [9] is 2.75 µM (active).
Regarding `Cc1nn(-c2cc(NS(C)(=O)=O)c(Cl)cc2Cl)c(=O)n1C(F)F`, the compound was called inactive in assay [15], in [13], in assay [3], in [16], in assay [6] and in [14]. Also, the outcome in [7], in [8], in assay [9], in [10], in [11] and in assay [12] was inactive.
As to `C#CCC1=C(C)C(OC(=O)C2C(C=C(C)C)C2(C)C)CC1=O` (stereo not given), the outcome in [15], in assay [2], in [3], in assay [16], in assay [18] and in [4] was inactive. For the same compound, the compound was classed as inactive in assay [5], in [14], in assay [11] and in [12]. Moreover, the AC50 in [6] is 93.4 µM (active); in assay [7] it was 80 µM (active); in assay [8], 68.1 µM (active); in assay [9] it was 13.2 µM (active); in [10], 44.5 µM (active).
